Screening results (PubChem)
An excerpt weighted towards active compounds, which were near 2.4% of everything screened.
POLB inh – DNA polymerase beta (human) inhibition; P06746; Pol beta primer extension/strand displacement, fluorescence kinetic; Potency, µM (top dose mostly 114 µM), for the others: at the highest dose activity change, negative = inhibition, hits mostly inhibitors; 1.3% of 340,000 active; AID 485314; further: on the % scale 0 is the no-effect control and ±100 the full control effect
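Enzyme-only controls used 10 nM Pol beta; buffer lacking enzyme served as negative control. Compound preincubated 15 min, then 50 nM substrate added; 0 and 10 min reads at room temperature.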
Pol kappa inh – DNA polymerase kappa (human) inhibition; Q9UBT6; purified Pol kappa, fluorescent DNA synthesis assay, 10 min; Potency, µM (highest dose often 107 µM), inactives show top-dose activity, negative = inhibition, most hits filed as inhibitors; 0.53% of 400,000 active; further: on the % scale 0 is the no-effect control and ±100 the full control effect
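First, compounds were pin-transferred onto 10 nM Pol kappa. After 15 min at room temperature, substrate was added to 50 nM final. Fluorescence was then measured kinetically at 0 and 10 min.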
FEN1 inh – blocks human flap endonuclease 1; P39748; Recombinant FEN1 flap cleavage, fluorescence, 15 min; Potency, µM (titrated, usually from 114 µM), without a hit: at the highest dose activity change, negative = inhibition, actives largely listed as inhibitors; 0.35% of 390,000 active; further: on the % scale 0 is the no-effect control and ±100 the full control effect; nearly all actives have a fitted effect of over 65% in size
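Recombinant FEN1 (10 nM) was preincubated with pin-transferred compounds for 15 min at room temperature, then flap DNA substrate (50 nM final) was added. Plates were read at 0 and 15 min, and normalized concentration–response data were fitted to a four-parameter Hill equation.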
Pol iota inh – DNA polymerase iota (human) inhibition | Potency, µM (series often up to 115 µM), inactives show at the highest dose activity, negative = inhibition, most hits filed as inhibitors | Pol iota fluorescent replication assay, 10 min | 1% of 390,000 active | Q9UNA4
Target sequence (Q9UNA4 whole entry, looked up): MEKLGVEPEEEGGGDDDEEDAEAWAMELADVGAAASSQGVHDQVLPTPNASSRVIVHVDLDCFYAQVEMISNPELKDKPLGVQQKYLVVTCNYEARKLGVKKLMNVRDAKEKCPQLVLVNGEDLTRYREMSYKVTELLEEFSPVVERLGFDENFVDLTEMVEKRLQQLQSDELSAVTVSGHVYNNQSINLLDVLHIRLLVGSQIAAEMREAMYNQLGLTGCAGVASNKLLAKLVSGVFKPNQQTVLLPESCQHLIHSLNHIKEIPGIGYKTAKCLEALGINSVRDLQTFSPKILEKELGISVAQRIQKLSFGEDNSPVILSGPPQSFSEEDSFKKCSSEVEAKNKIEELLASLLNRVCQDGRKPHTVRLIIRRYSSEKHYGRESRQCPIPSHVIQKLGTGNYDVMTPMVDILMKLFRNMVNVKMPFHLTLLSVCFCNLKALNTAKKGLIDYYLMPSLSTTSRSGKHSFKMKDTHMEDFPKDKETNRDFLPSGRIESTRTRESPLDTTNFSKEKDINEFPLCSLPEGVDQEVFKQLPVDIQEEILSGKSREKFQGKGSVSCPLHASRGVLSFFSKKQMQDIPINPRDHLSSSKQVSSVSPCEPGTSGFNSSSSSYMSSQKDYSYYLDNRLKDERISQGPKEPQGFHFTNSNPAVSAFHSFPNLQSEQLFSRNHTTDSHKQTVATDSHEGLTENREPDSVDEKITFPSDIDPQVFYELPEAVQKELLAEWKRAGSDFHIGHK
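Fluorescent replication assay read twice, at 0 min and 10 min after adding 50 nM (final) substrate. Enzyme (10 nM) and compounds were first incubated 15 min at room temperature; enzyme-free buffer wells were negative controls.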
POLH inh – DNA polymerase eta (human) inhibition | recombinant Pol eta, fluorescent DNA replication assay | 1.2% of 390,000 active | Potency, µM (titrated, usually from 114 µM), inactives show at the top dose activity change, negative = inhibition, usual class: inhibitors | AID 588591 | Q9Y253; further: on the % scale 0 is the no-effect control and ±100 the full control effect
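Pol eta at 10 nM preincubated with compounds 15 min at room temperature; reaction started with fluorescent substrate (50 nM final) and read kinetically at 0 and 10 min.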
WRN inhibitor – inhibitors of human WRN helicase; WRN helicase unwinding, fluorescent forked duplex, kinetic; Potency, µM (top dose mostly 114 µM), inactives show at the top dose activity change, negative = inhibition, most hits filed as inhibitors; 0.46% of 360,000 active; further: on the % scale 0 is the no-effect control and ±100 the full control effect; nearly all actives have a fitted effect of over 55% in size
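WRN at 20 nM final preincubated with compound 15 min at room temperature; reaction started with 100 nM fluorophore/quencher forked duplex oligonucleotide and 2 mM ATP final. Unwinding followed kinetically by red fluorescence (ex 525, em 598 nm).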
* = called active by the depositor; u = inconclusive; x = no result given; ! = repeats disagree; [ ] = another dose, or the depositor's remark. The call rests on the fitted dose curve; in most records, active means well fitted curve in the direction sought with a large enough effect; inconclusive means small, poorly fitted or top-dose-only effect, or another doubt; inactive means no such curve, though single readings can be large; an effect the other way counts as inactive or inconclusive. Potency means the concentration at half of the fitted maximal effect.

SMILES	POLB inh	Pol kappa inh	FEN1 inh	Pol iota inh	POLH inh	WRN inhibitor
CNCCc1ccc(O)c(O)c1	0%[57.1 µM]	u	x	89µM*	-6%[57.1 µM]	10%
O=C(c1ccc2nc(-c3ccco3)c(-c3ccco3)nc2c1)N1CCC2(CC1)OCCO2	20µM*	u	-8%	u	16µM*	u
CCCCCCCCCCCCCCCCOC[C@@H](O)COP(=O)([O-])OCC[N+](C)(C)C	x	1%[19.4 µM]	x	x	x	x
COP(=O)(OC)C(Nc1ccc([N+](=O)[O-])cc1)c1ccccc1 (stereo not given)	20%	-2%	1%	127%	1%	-12%
NCC(O)c1cc(O)c(O)cc1F (stereo not given)	-12%[57.1 µM]	u	-32%	28µM*	-11%	4%
CC(C)=CCCC1(C)C=Cc2c(O)c3c(c(CC=C(C)C)c2O1)OC12C(=CC4CC1C(C)(C)OC2(C/C=C(/C)C(=O)O)C4=O)C3=O (stereo not given)	x	22µM*	x	x	x	x
N#CC(C#N)=Cc1cc(O)c(O)c(O)c1	-26%[57.1 µM]	3.2µM*	x	9.5µM*	2.2µM*	x
Cc1ccc(N/N=C/C=C/c2ccco2)cc1	x	-15%	-18%	149%	-15%	-18%
COc1ccc(N2C(=O)NC(=O)/C(=C/c3ccc(N4CCOCC4)cc3)C2=O)cc1	-2%	x	x	x	x	x
Cc1ccc(C[N+](C)(C)C)o1	x	1%[19.4 µM]	x	x	x	x
COP(=S)(OC)Oc1ccc([N+](=O)[O-])cc1	x	-17%[60.1 µM]	x	x	x	x
CC1=CC(=O)c2c(O)cccc2C1=O	x	10µM*!	x	x	x	x
O=C1NC(=O)C(=Cc2ccc(-c3ccccc3[N+](=O)[O-])o2)C(=O)N1	4%	-15%	u	u	-12%	u
CC(C)=CCCC1(C)C=Cc2c(O)c3c(c(CC=C(C)C)c2O1)OC12C(=CC4CC1C(C)(C)OC2(C/C=C(/C)C(=O)O)C4O)C3=O (stereo not given)	x	25µM*	x	x	x	x
Cc1ccc(N2C(=O)NC(=O)/C(=C\c3cn(CC(=O)O)c4ccccc34)C2=O)cc1	0%	-3%	-36%	32µM*	u	-10%[11.6 µM]
Cc1cc(C)cc(N2C(=O)/C(=C\c3ccc(N4CCN(C)CC4)o3)C(=O)NC2=S)c1	-20%	-9%	u	32µM*	-24%	-19%
CC1CC(C)C(=O)[C@H](C(O)CC2CC(=O)NC(=O)C2)C1 (stereo not given in full)	x	0%[60.1 µM]	x	x	x	x
CC1CCN(C(=O)c2ncn(C)c2C(=O)N2CCC(C)CC2)CC1	x	12%	-3%	u	-10%	6%
C[C@]12Cc3cn4c(nc3C=C1CCC1C2CC[C@@]2(C)[C@H]1CC[C@@]2(O)C#N)nc1ccccc14 (stereo not given in full)	15%[57.1 µM]	u	u	4%[58.9 µM]	u	x
COC(=O)Cn1cc(/C=C2\C(=O)NC(=O)N(c3ccccc3)C2=O)c2ccccc21	5%	-3%	u	u	-3%	-5%[57.1 µM]
COc1ccc(NC(=O)CCn2cnc3onc(-c4ccc(F)cc4)c3c2=O)cc1OC	-3%	-4%	-3%	u	-12%	x
O=[N+]([O-])/C=C/c1c(Cl)cccc1Cl	x	-13%	-5%	2%	-1%	32µM*
